Source: PubChem BioAssay
A selection: hits, their analogues and other compounds. The true share with any hit is near 20%.
Shiga inhibitor: blocks Shiga toxin action in Vero cells. Vero cells, Shiga toxin protein synthesis inhibition reporter. inhibition, % at 38.7 µM. hit rate 9.2% among 290,000. AID 2315; in the data active = inhibition mostly above about 28%, no sharp cut-off; inactive = mostly below about 43%; also: 0% is about no effect
Cycloheximide cs: counter-screen for Shiga toxin inhibitors: cycloheximide protein synthesis inhibition; max response, %; hit rate 12% among 300,000; cell reporter, cycloheximide protein synthesis inhibition counterscreen; in the data active = max response mostly above about 13%, no sharp cut-off; inactive = mostly below about 14%; also: read at 38.3 µM for the half of the compounds with a filed dose; 0% is about no effect
Pf growth 96h: inhibits malaria parasite growth, 96 h | hit rate 6.9% among 320,000 | Potency, µM (titrated, usually from 28.7 µM), inactives show at the top dose activity change, negative = inhibition, usual class: inhibitors | P. falciparum luciferase reporter growth, 96 h | AID 504834; also: potency is read from the fitted curve at half-maximal effect; % is scaled to controls: 0 for no effect and ±100 for the full control effect
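P. falciparum expressing integrated firefly luciferase grown in erythrocytes (2% hematocrit, 0.05% parasitemia final) with compounds for 96 hours at 37 C, 5% CO2. Growth inhibition read as loss of luminescence after adding luciferase detection reagent.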
Pf growth 48h: inhibits P. falciparum growth in the first generation, 48 h; P. falciparum luciferase growth in erythrocytes, 48 h; Potency, µM (highest dose often 28.7 µM), without a hit: at the top dose activity change, negative = inhibition, actives largely listed as inhibitors; hit rate 5.9% among 310,000; AID 504832; also: potency is read from the fitted curve at half-maximal effect; % is scaled to controls: 0 for no effect and ±100 for the full control effect
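In quantitative HTS format, infected erythrocytes bearing luciferase-reporter parasites were treated for a single generation at 37 C. Luminescence after adding detection reagent served as the growth measure.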
HCMV antiviral: inhibitors of human cytomegalovirus; HFF cells, HCMV-luciferase reporter, 72 h; hits give low values; hit rate 4.5% among 410,000; activity change, negative = inhibition, % at 57.5 µM; in the data active = activity change below about -60%; inconclusive = no clear call, values can overlap the other calls; inactive = above about -39%; also: % is scaled to controls: 0 for no effect and ±100 for the full control effect
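Two-dose cell screen: HFF monolayers treated with compounds and infected with luciferase-expressing HCMV at 1 PFU/cell, 72 h at 37C, then lysed for luciferase measurement.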
Numbers without * were called inactive; ? = inconclusive; nt = no result given; [ ] = another dose, or the depositor's remark. Unless noted, calls follow the shape of the dose curve; as a rule, active = well fitted inhibition curve with a large enough effect; inconclusive = small, poorly fitted or top-dose-only effect, or another doubt; inactive = no such curve, though single readings can be large or run the other way.

SMILES | Shiga inhibitor | Cycloheximide cs | Pf growth 96h | Pf growth 48h | HCMV antiviral
COc1ccc(C(CC(=O)c2ccccc2)S(=O)(=O)c2ccc(C)cc2)cc1 (centres undefined) | 32.7* | 33.8* | 161.4% | 160.5% | -105.4*
O=C(Nc1ccc2c(c1)CCC2)C1CCN(c2c3c(nc4ncnn24)CCC3)CC1 | -6.3 | 0.9 | -8.6% | 11.7µM* | -101.0*
O=C(Nc1ccccc1C(=O)OCc1cc(=O)n2nc(C3CC3)sc2n1)c1ccc(Cl)cc1 | nt | nt | nt | nt | 16.5
COc1cccc(OCc2nc3ccccc3n2CCOc2cccc(C)c2)c1 | nt | nt | nt | nt | 42.8
Cc1ccccc1C(=O)NC(=S)Nc1sc2c(c1C#N)CCCC2 | 1.9 | 11.0 | 31.3% | 9.2% | -11.2
CCOc1ccc(NC(=O)c2ccccc2OCC(=O)c2ccc(C)cc2)cc1 | 19.5 | -4.2 | nt | 19.8% | -23.7
CCCN1CCN(CCNC(=O)Nc2ccc(OC)c(OC)c2)CC1 | nt | nt | nt | nt | 8.4
COc1ccc(NC(=O)c2ccc(S(=O)(=O)N3CCCCC3)cc2)c(OC)c1 | 2.5 | 1.6 | -3.3% | -18.3% | 0.0
COc1ccc(C(=O)Cc2nnc(C)s2)cc1 | 105.4* | 48.4* | 82.1% | 99.4% | -3.2
Cc1sc(NC(=O)c2ccc(Br)s2)c(C(N)=O)c1C | 68.9* | 50.6* | nt | 214.0% | 209.1
C(=N\Nc1nccc(-c2cccnc2)n1)/c1ccccc1 | 88.6* | 55.7* | 129.9% | ? | -1.1
COc1ccc(OC)c(CNC(=O)CCCn2c(=O)c3cccn3c3cccnc32)c1 | nt | nt | nt | nt | -9.1
COc1ccc2[nH]c(=O)c(CN(CCc3ccccc3)Cc3nnnn3CC3CCCO3)cc2c1 (centres undefined) | -7.0 | -2.3 | nt | -1.2% | -23.7
CN(CC1CCCCC1)[C@@H]1CC[C@@]23CCCN2C(=O)CCC[C@H]3[C@H]1Cc1ccccc1 | nt | nt | nt | nt | 26.7
COc1ccc(C(C(=O)NC2CCCC2)N(C(=O)c2ccco2)c2cc3c(cc2C(C)=O)OCO3)cc1OC (centres undefined) | -21.3 | -6.9 | 0.0% | ? | -19.2
CN(C)S(=O)(=O)c1cc(NC(=O)CN2CCc3ccccc32)ccc1Cl | 28.0 | 29.9* | -15.8% | ? | 49.4
COc1ccc(Br)cc1C1SCCN1S(C)(=O)=O (centres undefined) | 1.7 | -1.4 | nt | -2.6% | 9.3
COc1ccc2c(c1OC)C(=O)N1C2SC[C@H]1C(=O)NC1CCCC1 (some centres undefined) | 12.3 | -1.9 | 6.8% | 2.8% | -25.0
O=C(c1cccc(Cl)c1)C1CCCN(Cc2cccc3cnccc23)C1 (centres undefined) | -6.6 | 1.3 | 1.2% | ? | -71.1*
CCCCOc1ccc(C(=O)Nc2ccc(N3CCN(C)CC3)cc2)cc1 | -13.6 | -2.4 | -0.2% | ? | -1.8
CCn1cnc2cc(NCc3nc4ccccc4n3Cc3ccccc3)ccc21 | 50.4* | 32.6* | 152.2% | 9.2% | -33.8
COCCCNC(=O)C(C#N)c1nc2ccccc2nc1N1CCCC1 (centres undefined) | -15.3 | -3.6 | 7.38µM* | 8.28µM* | -20.3
COc1ccc(-c2ccc3c(N)c(C(=O)NCc4ccc(Cl)cc4)sc3n2)cc1 | nt | nt | nt | nt | -38.9
COc1ccc(-c2c(C#Cc3ccsc3)c3cc(-c4ccc5c(c4)OCCO5)ccc3n2C)cc1 | nt | nt | nt | nt | -2.7
Cc1nc(OCC(=O)c2ccc(Cl)cc2)c(C#N)c2c1COC(C)(C)C2 | -7.2 | -0.8 | 11.7µM* | nt | 4.7
CC1CCC(NC(=O)c2ccc3snnc3c2)CC1 (centres undefined) | 50.3* | 40.8* | ? | 43.6% | 10.6
COc1ccc(-c2nc(N=Nc3ccc(O)cc3)n[nH]2)cc1 | -8.1 | 34.7* | ? | 24.5% | 17.4
CC(C)OC(=O)C1C(=O)CC(C)(O)C(C(=O)OC(C)C)C1c1cccc(O)c1 (centres undefined) | -6.3 | 0.7 | 4.15µM* | -3.0% | -2.5
CCN(CC)C(=O)CN1C(=O)/C(=C/c2ccccc2)SC1=S | 4.0 | -0.6 | ? | -3.0% | -63.1*
